According to PubChem BioAssay (EPA / NIEHS):
Results filed as inconclusive are left out. The source made the active and inactive calls. How the source made its calls, unless noted: active means hit-call score of the fitted dose curve at least 0.9, where 1 is the maximum; inactive means score below 0.9.

Experiments:
[1] = read-out: Interleukin-8 (IL8), CXCL8 (gene 3576); assay: BSK_3C_IL8: BioMAP Diversity Plus: 3C Assay for Interleukin-8 (IL8) Biomarker Activity (AID 2283020); settings: primary human endothelial cells (HUVEC); actives raise or lower the signal
Method in brief: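 Endothelial primary cells of human umbilical vein origin are dosed with chemical; after 24 h the IL-8 biomarker is measured by ELISA, and concentration–response is fitted in both directions versus DMSO.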

[2] = read-out: Monokine induced gamma interferon (MIG), CXCL9 (gene 4283); assay: BSK_3C_MIG: BioMAP Diversity Plus: 3C Assay for Monokine induced gamma interferon (MIG) Biomarker Activity (AID 2283021); settings: primary human endothelial cells (HUVEC); actives raise or lower the signal
Method in brief: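 Endothelial primary cells (human umbilical vein) are dosed with test chemical in the 3C system. MIG levels are measured by ELISA at 24 h and fitted in both directions relative to DMSO.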

[3] = biological target: human Vitamin D Receptor (VDR), VDR (gene 7421) (UniProt P11473); assay: ATG_VDR_TRANS: Attagene TRANS-FACTORIAL HepG2 Assay for human Vitamin D Receptor (VDR) (AID 2283022; active means hit-call score of the fitted dose curve at least 0.9, where 1 is the maximum)
Chain of human Vitamin D Receptor (VDR), VDR (gene 7421) (P11473 whole entry, looked up, the tested form may be a part): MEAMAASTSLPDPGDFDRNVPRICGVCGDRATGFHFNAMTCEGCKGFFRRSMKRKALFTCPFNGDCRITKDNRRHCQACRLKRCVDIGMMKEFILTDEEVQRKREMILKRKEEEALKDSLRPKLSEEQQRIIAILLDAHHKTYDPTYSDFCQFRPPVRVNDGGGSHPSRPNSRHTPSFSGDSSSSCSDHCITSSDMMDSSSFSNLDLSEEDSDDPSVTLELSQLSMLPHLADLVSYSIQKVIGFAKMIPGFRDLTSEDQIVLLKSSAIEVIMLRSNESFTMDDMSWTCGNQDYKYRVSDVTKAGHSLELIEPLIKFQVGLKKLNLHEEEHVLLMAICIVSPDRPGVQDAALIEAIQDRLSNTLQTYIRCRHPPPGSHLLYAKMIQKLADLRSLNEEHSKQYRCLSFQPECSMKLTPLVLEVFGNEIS
Method in brief: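 HepG2 cells were transiently transfected with multiple GAL4-UAS reporter units, so signal reflects exogenous chimeric receptor-Gal4 activity. After 24 h compound exposure, reporter mRNA was measured by RT-PCR, fluorescent labelling and capillary electrophoresis, fitted for gain of signal versus DMSO.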

[4] = BSK_3C_SRB: Viability Assessment in the BioMAP Diversity Plus: 3C Assay (AID 2283023); settings: primary human endothelial cells (HUVEC);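 further: fitted both ways against DMSO so a hit may be signal rise or drop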
Method in brief: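 Primary human umbilical vein endothelial cells in the 3C system were read 24 h after compound dosing. Total protein was stained with 0.1% sulforhodamine B after 10% TCA fixation and read at 560 nm, with bidirectional fitting against DMSO as baseline.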

[5] = read-out: Matrix Metallopeptidase 1 (MMP1), MMP1 (gene 4312); assay: BSK_BE3C_MMP1: BioMAP Diversity Plus: BE3C Assay for Matrix Metallopeptidase 1 (MMP1) Biomarker Activity (AID 2283024); settings: primary human bronchial epithelial cells; actives raise or lower the signal
Method in brief: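 MMP1 signal, measured by ELISA after a 24 h chemical exposure of human primary bronchial epithelial cells, is analysed with bidirectional fitting using DMSO as negative control.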

[6] = BSK_3C_Vis: BioMAP Diversity Plus: 3C Assay for Morphology Visualization (AID 2283025); settings: primary human endothelial cells (HUVEC);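 further: fitted both ways so gain or loss versus DMSO counts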
Method in brief: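 Morphology read by light microscopy serves as a background control for the multiplexed 3C assay in human umbilical vein endothelial cells, taken 24 h after dosing, with DMSO as the negative control and bidirectional curve fitting.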

[7] = read-out: Pselectin, SELP (gene 6403); assay: BSK_4H_Pselectin: BioMAP Diversity Plus: 4H Assay for Pselectin Biomarker Activity (AID 2283026); settings: primary human endothelial cells (HUVEC); actives raise or lower the signal
Method in brief: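 Endothelial primary cells (human umbilical vein) are dosed, incubated 24 h, and assayed for surface P-selectin by ELISA; responses in either direction are fitted relative to the DMSO negative control.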

[8] = BSK_4H_SRB: Viability Assessment in the BioMAP Diversity Plus: 4H Assay (AID 2283027); settings: primary human endothelial cells (HUVEC);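 further: cells exposed to compound for 24 h before staining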;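 on AC50: curves fitted both ways versus DMSO so AC50 may be loss or gain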
Method in brief: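 Cytotoxicity readout: sulforhodamine B (0.1%) staining of total protein after 10% TCA fixation, measured at 560 nm in human umbilical vein endothelium at 24 h. DMSO set the baseline; fitting was bidirectional.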

[9] = BSK_BE3C_SRB: Viability Assessment in the BioMAP Diversity Plus: BE3C Assay (AID 2283028); settings: primary human bronchial epithelial cells
Method in brief: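 Human primary bronchial epithelial cells were exposed to test chemicals for 24 h. Total protein in parallel cultures was then measured by staining with 0.1% sulforhodamine B after 10% TCA fixation, with absorbance read at 560 nm. Activity was fitted bidirectionally against DMSO.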

[10] = read-out: Thrombomodulin, THBD (gene 7056); assay: BSK_3C_Thrombomodulin: BioMAP Diversity Plus: 3C Assay for Thrombomodulin Biomarker Activity (AID 2283029); settings: primary human endothelial cells (HUVEC); actives raise or lower the signal
Method in brief: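 Endothelial cells from umbilical vein are dosed with test chemical and incubated 24 h. Thrombomodulin is then quantified by ELISA, with DMSO serving as negative control and activity baseline.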

[11] = read-out: Urokinase-type plasminogen activator receptor (uPAR), PLAUR (gene 5329); assay: BSK_4H_uPAR: BioMAP Diversity Plus: 4H Assay for Urokinase-type plasminogen activator receptor (uPAR) Biomarker Activity (AID 2283030); settings: primary human endothelial cells (HUVEC); actives raise or lower the signal
Method in brief: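 Primary human umbilical vein endothelial cells were exposed to chemical for 24 h before cell-surface uPAR was quantified by ELISA. Activity was fitted bidirectionally against the DMSO negative control baseline.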

[12] = read-out: Vascular endothelial growth factor receptor 2 (Homo sapiens) (UniProt P35968); assay: BSK_4H_VEGFRII: BioMAP Diversity Plus: 4H Assay for Vascular endothelial growth factor receptor 2 (VEGFR2) Biomarker Activity (AID 2283031); settings: primary human endothelial cells (HUVEC); actives raise or lower the signal;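 on AC50: cell-surface VEGFR2 protein level quantified by ELISA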
Method in brief: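 Primary human umbilical vein endothelial cells in the BioMAP 4H system were dosed with test chemical, and 24 h later VEGFRII was measured by ELISA. Activity was fitted bidirectionally against DMSO as negative control and baseline.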

[13] = read-out: Human Leukocyte Antigen - DR isotype (HLADR), HLA-DRA (gene 3122); assay: BSK_BE3C_HLADR: BioMAP Diversity Plus: BE3C Assay for Human Leukocyte Antigen - DR isotype (HLADR) Biomarker Activity (AID 2283032); settings: primary human bronchial epithelial cells; actives raise or lower the signal
Method in brief: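 Chemicals are dosed onto BE3C bronchial epithelial cultures of human origin and left 24 h. HLA-DR is then measured by ELISA, and the endpoint is fitted in both directions using DMSO as the activity baseline.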

[14] = read-out: Vascular cell adhesion molecule 1 (VCAM1), VCAM1 (gene 7412); assay: BSK_4H_VCAM1: BioMAP Diversity Plus: 4H Assay for Vascular cell adhesion molecule 1 (VCAM1) Biomarker Activity (AID 2283033); settings: primary human endothelial cells (HUVEC); actives raise or lower the signal
Method in brief: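 Chemicals are added to primary human umbilical vein endothelial cells. After 24 h, VCAM-1 levels are measured by ELISA. Values come from bidirectional fitting referenced to DMSO.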

[15] = read-out: Interferon-gamma inducible Protein 10 (IP10), CXCL10 (gene 3627); assay: BSK_BE3C_IP10: BioMAP Diversity Plus: BE3C Assay for Interferon-gamma inducible Protein 10 (IP10) Biomarker Activity (AID 2283034); settings: primary human bronchial epithelial cells; actives raise or lower the signal
Method in brief: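 IP-10 quantified by ELISA serves as the endpoint. Cells: primary human bronchial epithelium, read 24 h after compound addition. Activity is derived by bidirectional fitting with DMSO as negative control.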

[16] = read-out: Transforming growth factor beta 1 (TGFb1), TGFB1 (gene 7040); assay: BSK_BE3C_TGFb1: BioMAP Diversity Plus: BE3C Assay for Transforming growth factor beta 1 (TGFb1) Biomarker Activity (AID 2283036); settings: primary human bronchial epithelial cells; actives raise or lower the signal
Method in brief: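 Bronchial epithelial primary cells are treated with test chemical, then TGF-b1 is quantified by ELISA after 24 hours. Values derive from bidirectional fitting against DMSO, with cytotoxicity checked by SRB staining in parallel cultures.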

[17] = read-out: Plasminogen activator inhibitor-1 (PAI1), SERPINE1 (gene 5054); assay: BSK_BE3C_PAI1: BioMAP Diversity Plus: BE3C Assay for Plasminogen activator inhibitor-1 (PAI1) Biomarker Activity (AID 2283037); settings: primary human bronchial epithelial cells; actives raise or lower the signal
Method in brief: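 Values derive from bidirectional fitting against DMSO baseline of PAI-1 levels, measured by ELISA in human bronchial epithelial cells 24 h after compound addition.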

[18] = read-out: urokinase plasminogen activator (uPA), PLAU (gene 5328); assay: BSK_BE3C_uPA: BioMAP Diversity Plus: BE3C Assay for urokinase plasminogen activator (uPA) Biomarker Activity (AID 2283038); settings: primary human bronchial epithelial cells; actives raise or lower the signal;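 further: uPA protein level quantified by ELISA in cell cultures; uPA read one day after compound addition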
Method in brief: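 Human primary bronchial epithelial cells were exposed to chemical for 24 h, then uPA levels were measured by ELISA. Responses were fitted bidirectionally against DMSO as negative control and baseline. Parallel SRB staining of total protein gauged overt cytotoxicity.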

[19] = read-out: Urokinase-type plasminogen activator receptor (uPAR), PLAUR (gene 5329); assay: BSK_BE3C_uPAR: BioMAP Diversity Plus: BE3C Assay for Urokinase-type plasminogen activator receptor (uPAR) Biomarker Activity (AID 2283039); settings: primary human bronchial epithelial cells; actives raise or lower the signal
Method in brief: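 Steps: dose human primary bronchial epithelial cells, incubate 24 h, measure uPAR by ELISA, then fit gain- or loss-of-signal response bidirectionally relative to DMSO.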

[20] = read-out: Monokine induced gamma interferon (MIG), CXCL9 (gene 4283); assay: BSK_BE3C_MIG: BioMAP Diversity Plus: BE3C Assay for Monokine induced gamma interferon (MIG) Biomarker Activity (AID 2283035); settings: primary human bronchial epithelial cells; actives raise or lower the signal;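 further: MIG protein measured by ELISA in BE3C cultures after 24 h of dosing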
Method in brief: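 hu bronchial epithelial 1° cells, 24 h cpd; MIG by ELISA; bidirectional fit, DMSO = baseline.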

Measured: AC50

CCCCC(CC)COP(=O)(Oc1ccccc1)Oc1ccccc1 (stereo unspecified)
active: [1] 6.65 µM | [4] 9.7 µM | [5] 1.91 µM | [6] 10.1 µM | [7] 12.3 µM | [8] 20 µM | [10] 3.97 µM | [11] 20 µM | [12] 10.4 µM | [13] 20 µM | [14] 20 µM | [15] 20 µM
inactive: [2] | [3] | [9] | [16] | [17] | [18] | [19]

CC(Cl)CN(C)C (stereo unspecified)
inactive: all assays above

CSC(C)(C)C=NO
inactive: all assays above

Cc1c([N+](=O)[O-])cc2c(c1[N+](=O)[O-])C(C)(C)CC2(C)C
active: [1] 2.03 µM | [6] 37.5 µM | [13] 8.05 µM | [15] 20 µM | [16] 13.5 µM | [17] 5 µM | [19] 16.1 µM
inactive: all other assays above

CCOP(=S)(OCC)SCSCC
not listed: [20]
inactive: all other assays above

CC(C)(C)c1ccccc1OP(=O)(Oc1ccccc1)Oc1ccccc1
active: [1] 20 µM | [4] 20 µM | [5] 5.01 µM | [6] 20 µM | [7] 20 µM | [8] 11.1 µM | [10] 20 µM | [11] 34.4 µM | [13] 2.85 µM | [14] 20 µM
inactive: [2] | [3] | [9] | [12] | [15] | [16] | [17] | [18] | [19]

Nc1cc2c3c(c1)C(c1ccccc1)=N[C@@H](NC(=O)c1cccnc1)C(=O)N3CC2
not listed: [20]
inactive: all other assays above
